Assay results as given in ChEMBL document CHEMBL3988442, “University of Dundee, Small-Polar-MMV Screening Library” (2021).
Several values for one entry are separate records, joined by “and”; a condition that tells them apart may be missing. Equal values may be shown once. For some of these results: Measured potencies and affinities stand elsewhere.

Key:
Design in all cases: scale not given: direction of the effect not stated beside the values
[1] = target: Protein translocase subunit SecA (Escherichia coli (strain K12)) (UniProt P10408); test: Assay to Identify E. coli SecA ATPase Inhibitors; assay type: functional; settings: 30 µM
[2] = target: T1, Ubiquitin-activating enzyme e1, putative (Leishmania donovani (strain BPK282A1)) (UniProt E9BSI1); test: Leishmania donovani Ubiquitin Activating Enzyme (LdE1); assay type: functional; settings: 30 µM
T1 sequence (whole entry): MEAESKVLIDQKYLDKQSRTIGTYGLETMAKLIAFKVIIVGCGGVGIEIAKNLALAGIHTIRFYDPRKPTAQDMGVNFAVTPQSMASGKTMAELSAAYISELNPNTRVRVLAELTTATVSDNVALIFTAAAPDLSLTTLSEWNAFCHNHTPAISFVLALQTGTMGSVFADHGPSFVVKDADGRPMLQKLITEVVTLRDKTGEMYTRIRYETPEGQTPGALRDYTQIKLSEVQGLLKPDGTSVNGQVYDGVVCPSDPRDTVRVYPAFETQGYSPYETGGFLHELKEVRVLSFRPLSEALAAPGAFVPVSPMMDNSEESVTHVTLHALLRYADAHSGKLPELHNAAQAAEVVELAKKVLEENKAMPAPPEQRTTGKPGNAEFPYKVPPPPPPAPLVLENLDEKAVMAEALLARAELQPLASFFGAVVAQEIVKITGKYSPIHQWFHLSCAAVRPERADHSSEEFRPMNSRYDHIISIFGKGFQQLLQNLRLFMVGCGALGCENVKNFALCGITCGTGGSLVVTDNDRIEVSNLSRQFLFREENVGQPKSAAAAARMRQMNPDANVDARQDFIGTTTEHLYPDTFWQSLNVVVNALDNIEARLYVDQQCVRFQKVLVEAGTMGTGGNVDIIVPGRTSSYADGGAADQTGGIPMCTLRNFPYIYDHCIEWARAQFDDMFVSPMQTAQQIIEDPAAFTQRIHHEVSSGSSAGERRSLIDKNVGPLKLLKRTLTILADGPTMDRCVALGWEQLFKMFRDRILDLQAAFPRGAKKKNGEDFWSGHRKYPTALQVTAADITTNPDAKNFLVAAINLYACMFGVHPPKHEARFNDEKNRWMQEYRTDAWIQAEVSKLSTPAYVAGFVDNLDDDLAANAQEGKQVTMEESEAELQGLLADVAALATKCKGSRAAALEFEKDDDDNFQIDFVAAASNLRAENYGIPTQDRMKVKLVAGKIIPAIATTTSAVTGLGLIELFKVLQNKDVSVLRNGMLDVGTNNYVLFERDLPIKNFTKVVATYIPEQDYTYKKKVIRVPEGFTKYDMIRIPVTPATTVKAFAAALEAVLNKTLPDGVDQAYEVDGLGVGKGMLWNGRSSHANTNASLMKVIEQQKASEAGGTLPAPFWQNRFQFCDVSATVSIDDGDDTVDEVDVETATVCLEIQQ

[3] = target: Sialic acid-binding Ig-like lectin 9 (Homo sapiens) (UniProt Q9Y336); test: Hs-Siglec9 ALPHAscreen SOP 20170721; settings: 10 µM
Trypanosoma cruzi = test: Trypanosoma cruzi phosphomannomutase and mannose-1-phosphate guanylyltransferase assay; assay type: functional; settings: 10 µM
[4] = target: T2, Arginase-2, mitochondrial (Homo sapiens) (UniProt P78540); test: in vitro enzyme assay to detect the production of urea directly proportional to the activity of Arginase II; assay type: functional; settings: 33.3 µM; further: in the data most compounds retested in dose-response had high values
T2 sequence (whole entry): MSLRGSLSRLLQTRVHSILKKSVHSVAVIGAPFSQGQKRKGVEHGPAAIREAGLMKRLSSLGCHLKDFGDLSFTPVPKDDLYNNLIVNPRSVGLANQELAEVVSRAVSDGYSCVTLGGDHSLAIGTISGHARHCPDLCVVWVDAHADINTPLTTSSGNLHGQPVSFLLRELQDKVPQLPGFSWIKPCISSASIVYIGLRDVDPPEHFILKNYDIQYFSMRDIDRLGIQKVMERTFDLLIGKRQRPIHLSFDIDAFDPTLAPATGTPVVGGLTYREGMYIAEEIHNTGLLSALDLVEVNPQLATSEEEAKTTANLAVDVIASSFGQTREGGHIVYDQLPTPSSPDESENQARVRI

[5] = target: T3, Proteasome subunit beta (Trypanosoma cruzi) (UniProt O96673); test: Trypanosoma cruzi proteasome chymotrypsin-like activity (TcProtChymo) assay.; further: in the data most compounds retested in dose-response had high values; assay type: functional; settings: 9.37 µM
T3 sequence (whole entry): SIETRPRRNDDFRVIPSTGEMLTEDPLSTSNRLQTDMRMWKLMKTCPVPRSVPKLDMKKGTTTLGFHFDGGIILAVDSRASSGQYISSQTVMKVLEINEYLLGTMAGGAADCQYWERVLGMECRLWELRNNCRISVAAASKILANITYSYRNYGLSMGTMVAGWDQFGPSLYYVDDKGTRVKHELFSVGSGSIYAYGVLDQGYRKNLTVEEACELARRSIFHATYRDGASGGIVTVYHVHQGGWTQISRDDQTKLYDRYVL

Homo sapiens = species on record: Homo sapiens; test: To identify inhibition of the IFN signalling (Jak-Stat) pathway via expression of an eGFP reporter gene under the control of an IFN-stimulated response element (ISRE) containing MxA promoter.; assay type: functional; settings: 30 µM
[6] = target: T4, Tyrosyl-tRNA synthetase, putative (Trypanosoma cruzi (strain CL Brener)) (UniProt Q4DSP6); test: Trypanosoma cruzi tyrosyl tRNA synthetase (TcYRS) _High Tyrosine SOP; assay type: functional; settings: 30 µM; further: in the data most compounds retested in dose-response had high values
T4 sequence (whole entry): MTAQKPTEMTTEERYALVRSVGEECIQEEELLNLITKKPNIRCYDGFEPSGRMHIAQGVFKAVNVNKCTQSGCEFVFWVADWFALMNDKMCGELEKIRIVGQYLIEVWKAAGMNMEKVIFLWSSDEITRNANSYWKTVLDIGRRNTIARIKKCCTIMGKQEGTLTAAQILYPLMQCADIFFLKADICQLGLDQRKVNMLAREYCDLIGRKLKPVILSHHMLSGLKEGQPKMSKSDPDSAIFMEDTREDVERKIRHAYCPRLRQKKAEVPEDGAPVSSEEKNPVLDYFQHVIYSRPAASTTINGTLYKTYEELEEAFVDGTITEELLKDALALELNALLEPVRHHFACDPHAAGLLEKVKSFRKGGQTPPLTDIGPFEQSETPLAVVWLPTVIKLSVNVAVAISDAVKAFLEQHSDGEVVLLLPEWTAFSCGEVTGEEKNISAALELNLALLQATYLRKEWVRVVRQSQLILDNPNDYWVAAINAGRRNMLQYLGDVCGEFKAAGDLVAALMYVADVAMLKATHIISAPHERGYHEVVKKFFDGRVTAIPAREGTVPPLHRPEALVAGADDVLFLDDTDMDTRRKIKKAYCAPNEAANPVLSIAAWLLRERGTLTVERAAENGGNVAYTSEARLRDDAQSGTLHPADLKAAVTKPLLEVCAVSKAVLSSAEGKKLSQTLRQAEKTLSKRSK

[7] = target: T4, Tyrosyl-tRNA synthetase, putative (Trypanosoma cruzi (strain CL Brener)); test: Trypanosoma cruzi tyrosyl tRNA synthetase (TcYRS) SOP; assay type: functional; settings: 30 µM
[8] = target: Chromo domain-containing protein 1 (Saccharomyces cerevisiae (strain ATCC 204508 / S288c) (Baker's yeast)) (UniProt P32657); test: ScCHD-1 Enzyme Inhibition Assay; assay type: functional; settings: 30 µM; further: in the data most compounds retested in dose-response had high values
N/A = test: Trypanosoma cruzi proteasome luciferase counter-screen; assay type: functional; settings: 9.37 µM

Chain of Chromo domain-containing protein 1 (Saccharomyces cerevisiae (strain ATCC 204508 / S288c) (Baker's yeast)) (P32657 whole entry, the tested form may be a part): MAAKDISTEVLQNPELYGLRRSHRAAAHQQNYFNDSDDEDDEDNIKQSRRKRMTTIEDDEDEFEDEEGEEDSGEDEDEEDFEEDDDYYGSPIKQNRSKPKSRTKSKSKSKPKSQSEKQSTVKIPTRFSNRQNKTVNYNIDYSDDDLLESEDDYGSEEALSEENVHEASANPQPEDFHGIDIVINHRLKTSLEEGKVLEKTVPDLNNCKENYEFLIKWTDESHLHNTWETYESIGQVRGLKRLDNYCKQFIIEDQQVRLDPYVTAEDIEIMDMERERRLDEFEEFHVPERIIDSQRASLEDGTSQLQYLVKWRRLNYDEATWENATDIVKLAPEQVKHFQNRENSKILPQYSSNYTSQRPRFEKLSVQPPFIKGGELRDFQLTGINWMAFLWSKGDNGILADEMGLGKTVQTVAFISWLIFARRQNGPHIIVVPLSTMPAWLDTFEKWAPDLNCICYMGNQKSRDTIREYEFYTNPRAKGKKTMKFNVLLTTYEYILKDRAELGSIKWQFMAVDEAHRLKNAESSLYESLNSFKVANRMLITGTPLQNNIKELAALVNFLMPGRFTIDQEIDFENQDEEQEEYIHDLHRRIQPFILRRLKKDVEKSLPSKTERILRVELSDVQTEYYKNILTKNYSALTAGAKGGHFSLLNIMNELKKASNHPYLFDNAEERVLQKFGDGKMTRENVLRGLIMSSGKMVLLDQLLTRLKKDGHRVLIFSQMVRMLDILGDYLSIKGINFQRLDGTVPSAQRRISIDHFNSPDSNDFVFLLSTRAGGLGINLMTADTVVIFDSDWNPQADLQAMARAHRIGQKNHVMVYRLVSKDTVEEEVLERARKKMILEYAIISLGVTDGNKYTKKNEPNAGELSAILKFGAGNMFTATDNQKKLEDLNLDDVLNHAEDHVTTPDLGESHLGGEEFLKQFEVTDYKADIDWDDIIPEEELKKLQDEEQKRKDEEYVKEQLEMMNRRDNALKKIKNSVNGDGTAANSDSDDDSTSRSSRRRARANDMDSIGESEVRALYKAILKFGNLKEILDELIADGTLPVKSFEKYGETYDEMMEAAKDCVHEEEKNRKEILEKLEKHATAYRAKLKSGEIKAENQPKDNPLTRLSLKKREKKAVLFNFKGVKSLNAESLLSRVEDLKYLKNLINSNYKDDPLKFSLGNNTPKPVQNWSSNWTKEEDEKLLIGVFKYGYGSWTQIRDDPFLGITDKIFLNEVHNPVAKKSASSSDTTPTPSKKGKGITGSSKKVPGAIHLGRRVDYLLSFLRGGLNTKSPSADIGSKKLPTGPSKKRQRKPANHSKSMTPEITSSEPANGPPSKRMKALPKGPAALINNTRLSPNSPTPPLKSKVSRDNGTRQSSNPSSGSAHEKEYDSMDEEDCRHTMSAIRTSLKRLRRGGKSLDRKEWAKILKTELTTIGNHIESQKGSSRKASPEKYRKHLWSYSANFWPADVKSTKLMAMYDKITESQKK
Chain of Sialic acid-binding Ig-like lectin 9 (Homo sapiens) (Q9Y336 whole entry): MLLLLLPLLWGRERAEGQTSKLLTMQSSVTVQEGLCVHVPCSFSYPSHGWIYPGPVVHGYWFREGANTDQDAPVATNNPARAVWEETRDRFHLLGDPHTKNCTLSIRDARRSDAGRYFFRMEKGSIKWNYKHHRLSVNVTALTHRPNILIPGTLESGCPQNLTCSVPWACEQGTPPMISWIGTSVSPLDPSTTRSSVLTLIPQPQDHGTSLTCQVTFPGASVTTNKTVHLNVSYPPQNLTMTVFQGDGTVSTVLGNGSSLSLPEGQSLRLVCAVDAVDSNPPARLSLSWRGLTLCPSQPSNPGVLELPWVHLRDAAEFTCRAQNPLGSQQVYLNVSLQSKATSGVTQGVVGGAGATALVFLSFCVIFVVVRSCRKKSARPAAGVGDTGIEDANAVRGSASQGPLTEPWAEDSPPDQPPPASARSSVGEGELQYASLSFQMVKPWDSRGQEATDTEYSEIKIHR
Chain of Protein translocase subunit SecA (Escherichia coli (strain K12)) (P10408 whole entry): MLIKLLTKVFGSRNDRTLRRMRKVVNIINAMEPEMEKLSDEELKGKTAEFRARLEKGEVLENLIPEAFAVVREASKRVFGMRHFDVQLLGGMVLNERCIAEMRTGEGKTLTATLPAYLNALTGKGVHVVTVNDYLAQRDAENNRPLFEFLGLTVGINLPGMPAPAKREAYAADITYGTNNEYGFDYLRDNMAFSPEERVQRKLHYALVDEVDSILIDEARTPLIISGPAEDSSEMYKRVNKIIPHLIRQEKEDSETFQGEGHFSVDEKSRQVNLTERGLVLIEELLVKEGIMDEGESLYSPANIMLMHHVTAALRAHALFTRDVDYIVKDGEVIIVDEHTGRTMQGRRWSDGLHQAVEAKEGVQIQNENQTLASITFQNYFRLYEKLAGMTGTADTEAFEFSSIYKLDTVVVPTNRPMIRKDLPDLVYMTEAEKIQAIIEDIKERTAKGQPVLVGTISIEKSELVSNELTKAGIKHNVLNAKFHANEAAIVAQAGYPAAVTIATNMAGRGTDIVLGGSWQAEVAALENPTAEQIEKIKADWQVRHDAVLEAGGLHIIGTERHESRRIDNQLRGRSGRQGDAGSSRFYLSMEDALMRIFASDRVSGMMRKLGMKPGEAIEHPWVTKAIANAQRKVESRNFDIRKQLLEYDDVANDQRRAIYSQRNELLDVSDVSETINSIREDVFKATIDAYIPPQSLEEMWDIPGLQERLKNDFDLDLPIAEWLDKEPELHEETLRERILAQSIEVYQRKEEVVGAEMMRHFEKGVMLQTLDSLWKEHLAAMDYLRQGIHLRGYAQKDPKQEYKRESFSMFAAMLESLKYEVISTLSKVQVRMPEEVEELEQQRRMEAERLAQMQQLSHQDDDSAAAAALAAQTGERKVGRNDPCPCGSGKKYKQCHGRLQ

Row | Compound | Percent Effect [1] | Percent Effect [2] | Percent Effect [3] | Percent Effect (Trypanosoma cruzi) | Percent Effect [4] | Percent Effect [5] | Percent Effect (Homo sapiens) | Percent Effect [6] | Percent Effect [7] | Percent Effect [8] | Percent Effect (N/A)
1 | Cc1cc(N2CCC(Cc3ccccc3)CC2)nc(-c2ccncc2)n1 | -1.61% | -15.6% | 11% | 14.4% | -6.76% | -5.44% | -2.83% | 18.6% | 7.06% | 4.27% | 
2 | Cc1noc(C)c1C(=O)N1CC[C@H]2C[C@@H](c3nccs3)O[C@@H]2C1 | -6% | 6.49% | 1.62% | 5.55% | -10.5% | 14.2% | -13.4% | 7.89% | 12.8% | -3.15% | 
3 | CC(C)CC(CNC(=O)NCc1cc[nH]n1)N1CCOCC1 (stereo not given) | -1.69% | 17.9% | -27% | 7.04% | 0.82% | 17.8% | 11.6% | 4.31% | 20.5% | 25% | 
4 | Cc1[nH]/c(=N\C(=O)c2csc(NCC(C)C)n2)sc1C | -5.08% | 5.41% | 2.69% | -3.2% | -2.45% |  | 20.5% | 5.85% | 21.9% | 0.249% | 53.4% and 61%
5 | COc1ccccc1-c1noc(CN2CCCC2Cn2cccn2)n1 (stereo not given) | -4.25% | -13.3% | 1.74% | 3.01% | -0.444% | 14.3% | 1.34% | 1.58% | 0% | -7.06% | 
6 | CN(C)CCN1CCCC12CCN(C(=O)c1cnccn1)CC2 | -2.79% | 11.7% | 2.72% | 2.81% | 4.57% | 3.69% | 0.368% | 7.73% | 15% | -6.82% | 
7 | CC(=O)N1CCC2(CC1)C(=O)N(CC1CC1)c1ccccc12 | -5.06% | 9.09% | -0.719% | -3.56% | 5.48% | 10.6% | 6.99% | 3.87% | 7.5% | -7.42% | 
8 | Cc1csc2ncc(-c3ccnc(N4CCN(C)CC4)n3)c(=O)n12 | -1.31% | 0% | -2.78% | -3.21% | -0.444% | -0.933% | 0.181% | -3.68% | -10.3% | -10.1% | 
9 | Cc1ccc(C(=O)N2CCC3(CC2)CC(N2CCCC2)C3)cc1 | -4.52% | 11.7% | 1.16% | -0.75% | 1.83% | 7.12% | -12.1% | 8.7% | 12.5% | -4.42% | 
10 | CC(=O)N1CCCn2nc(CNS(=O)(=O)N3CCCCCC3)cc2C1 | -5.72% | 0% | 0.997% | -2.81% | 1.75% | 11.6% | 4.54% | 2.66% | 9.76% | 2.81% | 
11 | O=C(c1cc2cc(F)ccc2[nH]1)N1CCC(Nc2cccnn2)CC1 | -5.68% | 7.79% | -3.05% | -8.21% | -12.9% | 10.7% | 14% | 0.98% | -2.35% | -5.32% | 
12 | O=C1NCC2(CCCN(Cc3ccc(Cl)s3)C2)Oc2ccccc21 (stereo not given) | -1.75% | 20% | 4.75% | 1.18% | -1.33% | 10.3% | 12.7% | 4.23% | 20% | -28.8% | 
13 | Cc1csc(Nc2nccnc2C2CCCN2C(=O)C(C)C)n1 (stereo not given) | 1.4% | 14.7% | -6.58% | -4.34% | -0.885% | 9.69% | 5.46% | 2.12% | 10% | -21.8% | 
